In PubChem BioAssay (NCI) one finds growth data, which are given here for 13 compounds.

Some test systems named below: SK-MEL-2 melanoma; EKVX NSCLC; SN12C renal; UO-31 renal; TK-10 renal; ACHN renal; CAKI-1 renal; A498 renal; CCRF-CEM leukemia; MOLT-4 leukemia.
Assay in all cases: NCI-60 one-dose screen, 48 h (100 = growth as untreated, 0 = no growth, -100 = all killed)
What all share (settings): 10 µM unless noted

About 83,000 compounds went through this panel and 20% of them were active in at least one assay; those are over-represented in the sample as a whole.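 Cells were grown in 96-well plates and exposed to the test compound at a single concentration for 48 hours; results are reported as percent growth, with values below 10 considered active.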 Unmarked numbers belong to inactive results. Calls of active or inactive are those of the source.

Regarding `NS(=O)(=O)c1ccc(Nc2nc(SCC(=O)c3ccc(Cl)cc3)nc3c2CCCC3)cc1`, the growth is 67% in the assay on SK-MEL-2 melanoma; 47.8% with EKVX NSCLC; 25.6% in the assay on SN12C renal; 38% in the assay with UO-31 renal; 86.6% with TK-10 renal; 42% with ACHN renal. Besides, the growth in the assay with CAKI-1 renal is 43.2%; with A498 renal it was 61.1%; with CCRF-CEM leukemia it was 41.1%; with MOLT-4 leukemia it was 38.4%.
With `Cn1ccnc1C(=O)/C=C/c1ccc(NC(=O)c2c(F)c(F)c(F)c(F)c2F)cc1`, the growth with SK-MEL-2 melanoma is 112%; in the assay on EKVX NSCLC, 99.7%; in the assay with SN12C renal, 101%; with UO-31 renal it was 79.7%; in the assay with TK-10 renal, 133%; in the assay with ACHN renal it was 101%. Moreover, the growth is 107% with CAKI-1 renal, 113% in the assay on A498 renal, 86% in the assay on CCRF-CEM leukemia and 85.2% with MOLT-4 leukemia.
Turning to `COc1cc(Nc2c(C#N)cnn3cc(-c4cnn(CC(C)(C)O)c4)cc23)ccc1Cl`, the growth was 61.1% in the assay on SK-MEL-2 melanoma; 43.4% in the assay with EKVX NSCLC; 23.5% in the assay with SN12C renal; 11.6% in the assay on UO-31 renal; 23.3% in the assay on TK-10 renal; 18% in the assay on ACHN renal. The growth in the assay with CAKI-1 renal was 9.46% (active); with A498 renal it was -24.4% (active); in the assay on CCRF-CEM leukemia it was 32.6%; in the assay on MOLT-4 leukemia it was 36.7%.
Take `COc1ccc(C2CC(c3cccc(Nc4nc(Cl)nc5cc(OC)c(OC)cc45)c3)=Nc3c(N)nc(N)nc3N2)cc1` (centres undefined): the growth with SK-MEL-2 melanoma is 100%; with EKVX NSCLC it was 92.1%; in the assay on SN12C renal, 81.8%; in the assay with UO-31 renal, 90.7%; in the assay with TK-10 renal, 117%; in the assay on ACHN renal, 100%. Further, the growth was 94% in the assay on CAKI-1 renal, 94.7% in the assay on A498 renal, 36% in the assay on CCRF-CEM leukemia and 43.6% with MOLT-4 leukemia.
Consider `O=C(c1ccc(Cl)cc1)C1[C@H](c2ccc(Cl)cc2)[C@@H](c2ccccc2)NC12C(=O)Nc1ccccc12` (some centres undefined), for which the growth in the assay with SK-MEL-2 melanoma was 72.5%; in the assay on EKVX NSCLC, 58.6%; in the assay with SN12C renal, 16.6%; in the assay with UO-31 renal it was 43.8%; in the assay with TK-10 renal, 78.8%; in the assay with ACHN renal it was 34.5%. Moreover, the growth with CAKI-1 renal is 37%; in the assay on A498 renal, 74.3%; in the assay with CCRF-CEM leukemia, 53.9%; in the assay on MOLT-4 leukemia it was 21.1%.
Take `COc1cc(/C=C/C(=O)c2ccc(NC(=O)CSc3nnc(-c4ccc(-c5nc6ccc(Cl)cc6[nH]5)cc4)o3)cc2)cc(OC)c1OC`: the growth is 99.2% in the assay on SK-MEL-2 melanoma; 103% in the assay with EKVX NSCLC; 104% with SN12C renal; 86% with UO-31 renal; 136% with TK-10 renal; 96.7% in the assay with ACHN renal. In addition, the growth with CAKI-1 renal is 91.2%; in the assay on A498 renal it was 101%; with CCRF-CEM leukemia, 85.9%; in the assay on MOLT-4 leukemia it was 85%.
`CN(Cc1ccccc1)S(=O)(=O)/N=C1\NC(=O)NC1=C(Cl)Cl`: the growth in the assay on SK-MEL-2 melanoma was 87.8%; in the assay on EKVX NSCLC it was 86.2%; in the assay with SN12C renal, 18.4%; in the assay on UO-31 renal, 93.3%; with TK-10 renal, 44.1%; with ACHN renal, -90.8% (active). In addition, the growth in the assay on CAKI-1 renal is 86.8%; with A498 renal, 70.8%; in the assay with CCRF-CEM leukemia, -12.8% (active); with MOLT-4 leukemia, 10.3%.
Turning to `CCCCCc1ccc(S(=O)(=O)Nc2cc(-c3csc(NC(=O)CN4CCN(C)CC4)n3)ccc2OC)cc1`, the growth in the assay with SK-MEL-2 melanoma was 73.6%; with EKVX NSCLC, 63.4%; in the assay on SN12C renal it was 11.8%; in the assay on UO-31 renal, -92.7% (active); in the assay with TK-10 renal it was 103%; in the assay with ACHN renal, 3.55% (active). For the same compound, the growth with CAKI-1 renal is -15.5% (active); in the assay on A498 renal, 75.2%; in the assay on CCRF-CEM leukemia it was 2.18% (active); in the assay on MOLT-4 leukemia it was -5.31% (active).
Regarding `COc1cc2c(cc1OC)C(Sc1ccc(C)cc1)c1c(nc(N)c(C#N)c1N)O2` (centres undefined), the growth is -20% (active) in the assay on SK-MEL-2 melanoma; -84.3% (active) in the assay on EKVX NSCLC; -64.3% (active) in the assay on SN12C renal; -99.7% (active) in the assay on UO-31 renal; -63.6% (active) in the assay on TK-10 renal; -95.8% (active) in the assay with ACHN renal. Further, the growth in the assay with CAKI-1 renal is -62.9% (active); in the assay on A498 renal, -54.7% (active); in the assay with CCRF-CEM leukemia, 2.14% (active); in the assay with MOLT-4 leukemia it was -9.07% (active).
With `CCCCCc1ccc(S(=O)(=O)Nc2cc(-c3csc(NC(=O)CN4CCN(CCO)CC4)n3)ccc2OC)cc1`, the growth is 94.9% in the assay on SK-MEL-2 melanoma; 73.6% with EKVX NSCLC; 74.7% in the assay on SN12C renal; 54.5% in the assay with UO-31 renal; 104% in the assay with TK-10 renal; 65.6% in the assay on ACHN renal. The growth is 70.8% in the assay with CAKI-1 renal, 63.1% in the assay on A498 renal, 4.78% (active) in the assay on CCRF-CEM leukemia and 6.18% (active) in the assay on MOLT-4 leukemia.
In the case of `Cn1ccnc1C(=O)/C=C/c1ccc(CNC(=O)c2ccc(Cl)cc2)cc1`, the growth was 91.7% in the assay on SK-MEL-2 melanoma; 26.4% in the assay with EKVX NSCLC; 17.3% in the assay with SN12C renal; -11.3% (active) in the assay on UO-31 renal; 21.3% with TK-10 renal; 2.81% (active) in the assay on ACHN renal. Also, the growth is 35.9% in the assay with CAKI-1 renal, 21.1% in the assay with A498 renal, 7.64% (active) in the assay with CCRF-CEM leukemia and 0.825% (active) with MOLT-4 leukemia.
With `C=CC(=O)N1CCC=C(c2cc3c(N[C@H](C)c4ccccc4)ncnc3[nH]2)C1`, the growth in the assay on SK-MEL-2 melanoma was 89.7%; in the assay on EKVX NSCLC, 28.1%; in the assay on SN12C renal, 29.3%; in the assay on UO-31 renal it was 20.5%; with TK-10 renal, -5.86% (active); in the assay on ACHN renal it was 6.81% (active). The growth in the assay with CAKI-1 renal is 14.4%; in the assay with A498 renal, -27.8% (active); with MOLT-4 leukemia, 93.4%.
`Nc1nc(N)c2c(n1)NC(c1ccc(C(F)(F)F)cc1)CC(c1ccc(Nc3nc(NCCO)nc(N4CCOCC4)n3)cc1)=N2` (centres undefined): the growth is 80.6% in the assay with SK-MEL-2 melanoma; 85.5% in the assay on EKVX NSCLC; 78.2% in the assay on SN12C renal; 80.4% in the assay with UO-31 renal; 97.5% in the assay on TK-10 renal; 88.3% with ACHN renal. Further, the growth is 79.7% in the assay on CAKI-1 renal, 72.6% with A498 renal, 35.1% in the assay on CCRF-CEM leukemia and 23.8% with MOLT-4 leukemia.
